Source: PubChem (National Center for Advancing Translational Sciences (NCATS))
HSD17B inh: qHTS Assay for Inhibitors of HSD17B4, hydroxysteroid (17-beta) dehydrogenase 4; recombinant HSD17B10, NADH fluorescence kinetic; actives 7.6% (n = 75,000); Potency, µM (doses to about 57.1 µM), hits mostly inhibitors; 3-hydroxyacyl-CoA dehydrogenase type-2 (Homo sapiens), Q99714;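 further: the protocol describes HADH2 (HSD17B10) and not the HSD17B4 of the title; nearly all actives have a fitted effect of over 70% in size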
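His-tagged E. coli-expressed HADH2 at 20 nM in 100 mM Tris-HCl pH 9.0 with 0.01 % Tween-20, preincubated 15 min with compound at room temperature. Reaction with 1 mM NAD+ and 90 uM beta-hydroxybutyryl coenzyme A; NADH fluorescence (360/450 nm) read kinetically over 4 min, last minus first point.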
HADH2 inh: qHTS Assay for Inhibitors of HADH2 (Hydroxyacyl-Coenzyme A Dehydrogenase, Type II). actives 3.4% (n = 73,000). Potency, µM (top dose mostly 57.1 µM), hits mostly inhibitors. 3-hydroxyacyl-CoA dehydrogenase type-2 (Homo sapiens), Q99714. recombinant HADH2, NADH fluorescence, beta-hydroxybutyryl-CoA; further: nearly all actives have a fitted effect of over 60% in size
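E. coli-expressed His-tagged HADH2 tested at 20 nM in alkaline Tris buffer (pH 9.0); oxidation of 90 uM beta-hydroxybutyryl-CoA with 1 mM NAD+ tracked fluorimetrically for 4 min.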
Bst PK mod: Pyruvate Kinase; Potency, µM; AID 361, 2006; actives 1.2% (n = 51,000); purified pyruvate kinase, luminescence ATP production; ribose 5-phosphate activator present at AC10; in the data active means potency below about 11 µM; inconclusive means mostly about 12 µM to 25 µM;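 the screen sought inhibitors and activators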
ERK AVP inh: qHTS Assay for Inhibitors of the ERK Signaling Pathway using a Homogeneous Screening Assay. HEK293-V1b, vasopressin-stimulated pERK AlphaScreen. Potency, µM (series often up to 57.5 µM), hits mostly inhibitors. actives 0.99% (n = 72,000). AID 995, 2007; further: nearly all actives have a fitted effect of over 55% in size
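Phosphorylated ERK1/2 detected via AlphaScreen bead proximity in lysates of V1b-expressing HEK293 cells given 25 nM vasopressin for 5 min after 30 min compound exposure (37 °C). AC50 from Hill equation; basal DMSO 0%, vasopressin 100%.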
FLuc inh: qHTS Assay for Inhibitors of Firefly Luciferase. AID 411, 2009. Luciferin 4-monooxygenase (Photinus pyralis), P08659. purified firefly luciferase, luminescence, 8 min. actives 2.2% (n = 72,000). Potency, µM (titrated, usually from 57.1 µM), usual class: inhibitors; further: nearly all actives have a fitted effect of over 40% in size
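qHTS concentration-response profiling: light output of P. pyralis luciferase with luciferin and 10 uM ATP, imidazole buffer pH 7.2. Read by luminescence after 8-min room-temperature incubation.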
15-hLO inh: qHTS Assay for Inhibitors of 15-hLO (15-human lipoxygenase); purified 15hLO-1, xylenol orange hydroperoxide absorbance; Potency, µM (doses to about 57.1 µM), most hits filed as inhibitors; actives 1.4% (n = 74,000); further: nearly all actives have a fitted effect of over 55% in size
Target sequence (P16050 whole entry, looked up): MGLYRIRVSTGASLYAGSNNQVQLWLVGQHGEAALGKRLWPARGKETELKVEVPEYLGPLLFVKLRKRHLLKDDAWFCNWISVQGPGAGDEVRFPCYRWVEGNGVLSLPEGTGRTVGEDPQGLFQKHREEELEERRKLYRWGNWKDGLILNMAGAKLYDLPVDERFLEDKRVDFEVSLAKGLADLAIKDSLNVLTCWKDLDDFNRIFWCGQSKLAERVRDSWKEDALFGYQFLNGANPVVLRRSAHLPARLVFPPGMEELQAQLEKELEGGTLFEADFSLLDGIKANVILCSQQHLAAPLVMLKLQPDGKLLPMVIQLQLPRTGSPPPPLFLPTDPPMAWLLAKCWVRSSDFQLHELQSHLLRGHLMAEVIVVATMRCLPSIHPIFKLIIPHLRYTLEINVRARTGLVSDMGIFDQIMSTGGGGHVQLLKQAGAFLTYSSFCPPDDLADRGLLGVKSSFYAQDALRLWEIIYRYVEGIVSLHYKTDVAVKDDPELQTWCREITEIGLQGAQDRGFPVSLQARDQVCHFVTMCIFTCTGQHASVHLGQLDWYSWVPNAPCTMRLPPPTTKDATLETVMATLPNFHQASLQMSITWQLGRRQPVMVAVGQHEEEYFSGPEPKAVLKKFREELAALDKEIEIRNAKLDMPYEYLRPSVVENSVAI
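Hydroperoxide formed from arachidonic acid (50 uM) by purified human 15hLO-1 (40 nM) oxidizes ferrous iron, and the ferric-xylenol orange complex is read at 573 versus 405 nm. Compounds were preincubated 15 min; reaction ran 6 min at room temperature.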
Hits are given with their value; - = inactive; ? = inconclusive; . = no result shown; [ ] = dose if it differs, or a comment. Hits are enriched below; roughly 11% of the tested compounds scored in any of these assays. Unless noted, the call rests on the fitted dose curve; in most records, active means well fitted curve in the direction sought with a large enough effect; inconclusive means small, poorly fitted or top-dose-only effect, or another doubt; inactive means no such curve, though single readings can be large; an effect the other way counts as inactive or inconclusive.

SMILES	HSD17B inh	HADH2 inh	Bst PK mod	ERK AVP inh	FLuc inh	15-hLO inh
COc1ccc(-c2nc3cccc(C)n3c2NCc2ccco2)cc1OC	?	25µM	.	-	-	?
COc1ccccc1N1CSC2=C(C#N)C(c3ccc(SC)cc3)CC(=O)N2C1 (configuration not stated)	20µM	1.3µM	.	-	-	3.2µM
CCCCc1c(C)c2ccc(OC)c(/C(C)=N\O)c2oc1=O	32µM	-	-	-	-	-
O[C@@H]1C2CCCC1[C@]1(O)CCCCC1C2 (some centres not stated)	10µM	-	-	-	-	-
Cc1cc2oc(=O)c3c(c2cc1OCc1nn[nH]n1)CCCC3	25µM	-	-	-	-	-
O=C(COc1ccccc1Cl)Nc1ccc2c(c1)OCCO2	-	-	.	-	10µM	-
CCCC/C=C/C(NC(=O)OCc1ccccc1Cl)c1ccccc1 (configuration not stated)	-	-	.	-	.	.
O=[N+]([O-])c1ccccc1S(=O)(=O)NCC1CCC(CNCC2CCc3ccccc3C2)CC1 (configuration not stated)	-	-	.	-	.	?
CCCCOC(=O)c1cc(=O)[nH]c2ccccc12	-	-	?	-	-	-
CCOC(=O)c1ccc(NC(=O)CCc2nc(-c3cccc(C)c3)no2)cc1	-	-	-	25µM	-	-
COc1ccccc1CN1CCC2(CC1)CCN(C(=O)c1c(C)noc1C)CC2	-	-	.	-	-[11.4 µM]	-
COc1ccc(CNc2ncnc3ccc(-c4ccccc4OC)cc23)c(OC)c1	-	?	.	-	-[2.29 µM]	-
CC(C)(C)c1ccc(O)c(O)c1	3.2µM	0.25µM	.	-	.	4µM
Cc1ccc2c(Cl)cc(Cl)c(OCC(=O)NC(=O)NCc3ccco3)c2n1	-	-	3.1	-	-	-
COC(=O)c1ccc(-c2nc(-c3cccs3)no2)cc1	-	-	.	-	1.6µM	-
COC(=O)c1ccc(C(NC(=O)OCc2ccccc2)/C(=C/[C@@H](C)C(=O)NCc2cc(C)on2)c2cccnc2)cc1 (some centres not stated)	-	-	.	-	.	-
CC(=O)OC[C@H]1O[C@@H](O/N=C\[C@@H](C)[C@H](OCc2ccccc2)C(C)C)[C@H](OC(C)=O)[C@@H](OC(C)=O)[C@H]1OC(C)=O	-[11.4 µM]	-[11.4 µM]	.	-[11.5 µM]	-[11.4 µM]	-[11.4 µM]
O=C(Nc1nc(-c2ccco2)c(-c2ccco2)s1)C1CC(=O)N(c2ccc3c(c2)OCCO3)C1 (configuration not stated)	1.3µM	4µM	-	?	-	2.5µM
N[C@@H](Cc1c[nH]c2ccc([N+](=O)[O-])cc12)C(=O)O	-[11.4 µM]	-[11.4 µM]	.	-[11.5 µM]	-[11.4 µM]	-[11.4 µM]
COCC(=O)NCCNc1nc2ccc(C)cc2cc1C	31.6µM	-	.	-	-	-
CCCCCNCCCCC	-	-	.	-	.	-
CCCN1C(=O)c2cc(C(=O)NCc3cccs3)ccc2C1O (configuration not stated)	-	-	.	-	-	-
c1cncc(-c2cc(NCc3cccs3)ncn2)c1	?	25.1µM	.	-	-[2.29 µM]	25.1µM
Cc1ccc2cc(C#N)c(NCc3ccco3)nc2c1	31.6µM	-	-	-	-	-
O=C(O)CCc1ccc(-c2ccccc2)n1CC(=O)O	31.6µM	-	-	-	-	-
SMILES	HSD17B inh	HADH2 inh	Bst PK mod	ERK AVP inh	FLuc inh	15-hLO inh
CCOC(=O)CSc1nnc(-c2ccc(Cl)cc2Cl)o1	-	-	.	-	13µM	-
CCCCc1ccc(-c2nc(N)n[nH]2)cc1	-	-	.	-	7.9µM	-
CCN1C(=O)[C@H]2[C@H]3[C@H](O)[C@H](O)C/C(=N/O[C@@H]4O[C@@H](COC(C)=O)[C@@H](OC(C)=O)[C@@H](OC(C)=O)[C@H]4OC(C)=O)[C@@H]3CC[C@@H]2C1=O	-[11.4 µM]	-[11.4 µM]	.	-[11.5 µM]	-[11.4 µM]	-[11.4 µM]
O=C(c1cnccn1)N1CCC2(CC1)CCN(c1ccncc1)CC2	-	-	.	-	-[11.4 µM]	-
Nc1ccc2nn(-c3cccc4ccccc34)nc2c1	32µM	?	.	.	.	?
CCc1nnc(NC(=O)CCC(=O)N2CCN(Cc3ccccc3)CC2)s1	-	-	.	-	13µM	-
